Source: the supplement of paper PMC10849652
The full data set covers some 8,800 targets. This sample favours those with a hit. About 0.5% of all pairs of compound and target were hits.

How the values were obtained:
Assay in all cases: log2 fold change, soluble protein after heating vs DMSO (PISA); higher = thermal stabilisation; K562 lysate, 10 uM; active = over 0.2 and 3.5 SD of the protein, either way, in both replicates (recomputed)
[1] = compound: C1=CC=C(C=C1)[C@H](COC2=CC3=C(C=C2)NC(=O)N3)NC(=O)C4=CC=CN(C4=O)CC5=CC(=C(C=C5)F)F
How it was run: (§1)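 Log-two fold change in thermal stability relative to solvent controls is reported from duplicates. For each sample, crude K562 extract from dounce-homogenised pellets in PBS pH 7.4 with 1 mM MgCl2, at 1 mg/mL protein, was treated with 10 μM compound for 30 min. Aliquots heated for 3 min across 48°C-58°C were pooled, brought to 0.5% NP-40 at 4°C and cleared at 21,000xg for 90 min. The supernatant was quantified by TMTpro 16plex LC-MS/MS with channel sums equalised.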

[2] = compound: CC1=C(SC2=C1C(=N[C@H](C3=NN=C(N32)C)CC(=O)N)C4=CC=C(C=C4)Cl)C
How it was run: as §1

[3] = compound: CC1=C2C(=CC=C1)N=C(N(C2=O)C3=CC=CC=C3C)CN4C=NC5=C(N=CN=C54)N
How it was run: as §1

[4] = compound: Cc1sc2c(c1C)C(c1ccc(Cl)cc1)=N[C@@H](CC(=O)OC(C)(C)C)c1nnc(C)n1-2
How it was run: as §1

[5] = compound: c1ccc([C@@H]2C[C@H]2NC2CCNCC2)cc1
How it was run: as §1

Measured: log2 fold change

ENO2 (UniProt P09104)
UniProt P09104, sequence (P09104 whole entry, looked up): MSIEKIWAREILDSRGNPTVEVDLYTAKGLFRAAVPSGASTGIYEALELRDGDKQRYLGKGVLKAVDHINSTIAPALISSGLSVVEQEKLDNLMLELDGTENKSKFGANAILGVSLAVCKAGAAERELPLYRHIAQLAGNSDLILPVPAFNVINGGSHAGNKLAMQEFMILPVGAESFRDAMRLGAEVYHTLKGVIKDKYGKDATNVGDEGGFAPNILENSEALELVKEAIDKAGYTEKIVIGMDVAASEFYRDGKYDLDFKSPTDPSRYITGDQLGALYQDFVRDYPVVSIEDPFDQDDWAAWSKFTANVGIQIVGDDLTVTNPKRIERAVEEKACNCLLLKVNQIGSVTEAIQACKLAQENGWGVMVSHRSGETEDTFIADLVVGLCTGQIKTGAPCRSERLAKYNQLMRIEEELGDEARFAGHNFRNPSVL
inactive: [1] 0.019 | [2] -0.122 | [3] 0.037 | [4] -0.009 | [5] -0.153

ENY2 (UniProt Q9NPA8)
UniProt Q9NPA8, sequence (Q9NPA8 whole entry, looked up): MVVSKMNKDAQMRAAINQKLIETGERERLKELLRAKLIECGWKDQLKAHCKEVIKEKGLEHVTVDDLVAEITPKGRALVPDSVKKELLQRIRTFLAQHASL
inactive: [1] 0.033 | [2] -0.001 | [3] -0.162 | [4] 0.117 | [5] 0.386

GDPD1 (UniProt Q8N9F7)
UniProt Q8N9F7, sequence (Q8N9F7 whole entry, looked up): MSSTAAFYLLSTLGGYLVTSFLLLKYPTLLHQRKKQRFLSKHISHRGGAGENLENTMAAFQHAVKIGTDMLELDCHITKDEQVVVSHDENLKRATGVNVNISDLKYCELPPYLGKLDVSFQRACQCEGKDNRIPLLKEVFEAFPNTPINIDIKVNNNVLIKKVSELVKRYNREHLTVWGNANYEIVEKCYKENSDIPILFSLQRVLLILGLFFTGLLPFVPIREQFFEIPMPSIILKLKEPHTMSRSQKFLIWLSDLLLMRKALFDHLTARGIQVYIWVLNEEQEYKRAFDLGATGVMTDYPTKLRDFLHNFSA
inactive: [1] -0.047 | [2] 0.018 | [3] 0.117 | [4] 0.024 | [5] -0.036

FAM118A (UniProt Q9NWS6)
UniProt Q9NWS6, sequence (Q9NWS6 whole entry, looked up): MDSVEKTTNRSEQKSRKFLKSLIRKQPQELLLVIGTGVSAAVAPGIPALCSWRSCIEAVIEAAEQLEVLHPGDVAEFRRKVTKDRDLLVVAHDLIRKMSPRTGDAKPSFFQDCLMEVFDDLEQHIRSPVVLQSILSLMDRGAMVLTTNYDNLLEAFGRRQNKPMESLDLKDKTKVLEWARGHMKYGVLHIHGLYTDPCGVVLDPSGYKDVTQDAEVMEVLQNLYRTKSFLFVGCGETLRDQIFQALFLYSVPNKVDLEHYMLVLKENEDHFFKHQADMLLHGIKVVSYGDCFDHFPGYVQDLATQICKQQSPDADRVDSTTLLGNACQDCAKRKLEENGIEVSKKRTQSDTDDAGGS
inactive: [1] -0.028 | [2] -0.033 | [3] -0.021 | [4] -0.108 | [5] -0.015

EDARADD (UniProt Q8WWZ3)
UniProt Q8WWZ3, sequence (Q8WWZ3 whole entry, looked up): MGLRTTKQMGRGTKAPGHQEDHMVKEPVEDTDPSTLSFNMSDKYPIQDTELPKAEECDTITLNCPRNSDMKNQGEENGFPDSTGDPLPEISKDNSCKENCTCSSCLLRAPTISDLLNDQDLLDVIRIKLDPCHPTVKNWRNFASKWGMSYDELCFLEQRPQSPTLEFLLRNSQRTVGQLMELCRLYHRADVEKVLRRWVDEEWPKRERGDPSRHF
inactive: [1] 0.074 | [2] -0.088 | [3] -0.032 | [4] -0.037 | [5] 0.064

FARSB (UniProt Q9NSD9)
UniProt Q9NSD9, sequence (Q9NSD9 whole entry, looked up): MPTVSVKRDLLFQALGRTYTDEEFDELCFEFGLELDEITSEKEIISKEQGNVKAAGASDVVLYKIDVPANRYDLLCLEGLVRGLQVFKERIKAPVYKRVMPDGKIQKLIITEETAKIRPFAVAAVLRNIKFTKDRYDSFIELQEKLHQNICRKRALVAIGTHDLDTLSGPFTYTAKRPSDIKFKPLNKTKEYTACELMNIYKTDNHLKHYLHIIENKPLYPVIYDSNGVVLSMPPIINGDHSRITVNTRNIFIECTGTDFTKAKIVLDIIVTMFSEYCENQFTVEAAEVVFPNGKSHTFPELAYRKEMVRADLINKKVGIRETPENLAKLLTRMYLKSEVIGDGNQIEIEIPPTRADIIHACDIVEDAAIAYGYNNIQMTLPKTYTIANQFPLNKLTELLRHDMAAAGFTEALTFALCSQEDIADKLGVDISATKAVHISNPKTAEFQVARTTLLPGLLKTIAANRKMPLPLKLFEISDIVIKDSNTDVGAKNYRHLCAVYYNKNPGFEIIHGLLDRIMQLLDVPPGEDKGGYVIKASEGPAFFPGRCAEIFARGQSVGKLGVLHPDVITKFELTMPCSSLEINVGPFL
inactive: [1] -0.014 | [2] 0.036 | [3] -0.004 | [4] 0.02 | [5] 0.052

EIF2AK1 (UniProt Q9BQI3)
UniProt Q9BQI3, sequence (Q9BQI3 whole entry, looked up): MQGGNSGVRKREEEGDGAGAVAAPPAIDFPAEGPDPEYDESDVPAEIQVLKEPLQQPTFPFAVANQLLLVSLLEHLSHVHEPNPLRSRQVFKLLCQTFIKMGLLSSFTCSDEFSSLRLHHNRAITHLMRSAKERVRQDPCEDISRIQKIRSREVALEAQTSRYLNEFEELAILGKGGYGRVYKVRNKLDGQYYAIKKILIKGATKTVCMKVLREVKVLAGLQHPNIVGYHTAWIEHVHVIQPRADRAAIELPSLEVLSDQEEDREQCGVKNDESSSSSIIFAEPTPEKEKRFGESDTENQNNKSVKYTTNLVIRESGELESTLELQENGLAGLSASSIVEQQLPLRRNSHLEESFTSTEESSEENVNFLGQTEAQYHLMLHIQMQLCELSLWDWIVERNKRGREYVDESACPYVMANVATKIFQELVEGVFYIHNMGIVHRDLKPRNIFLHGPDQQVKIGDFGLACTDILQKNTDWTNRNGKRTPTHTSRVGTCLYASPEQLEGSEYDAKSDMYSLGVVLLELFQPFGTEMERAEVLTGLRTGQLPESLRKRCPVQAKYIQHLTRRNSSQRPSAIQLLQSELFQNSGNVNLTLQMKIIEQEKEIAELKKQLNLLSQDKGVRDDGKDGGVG
inactive: [1] 0.006 | [2] -0.035 | [3] -0.007 | [4] -0.022 | [5] -0.041

ENGASE (UniProt Q8NFI3)
inactive: [1] 0.042 | [2] 0.017 | [3] 0.038 | [4] 0.017 | [5] -0.023

ELAVL1 isoform 2 (UniProt Q15717)
inactive: [1] -0.038 | [2] 0 | [3] -0.017 | [4] 0.066 | [5] 0.052

EWSR1 (UniProt H7BY36)
inactive: [1] -0.079 | [2] -0.06 | [3] 0.091 | [4] -0.058 | [5] 0.061

GFPT1 (UniProt Q06210)
inactive: [1] -0.021 | [2] -0.001 | [3] 0.021 | [4] 0.019 | [5] 0.058

DTWD1 (UniProt Q8N5C7)
inactive: [1] -0.003 | [2] 0.075 | [3] -0.004 | [4] 0.039 | [5] 0.095

ERLIN1 (UniProt O75477)
inactive: [1] -0.03 | [2] 0.039 | [3] 0.02 | [4] 0.029 | [5] -0.033

GABPB1 (UniProt Q06547)
inactive: [1] 0.044 | [2] -0.013 | [3] -0.04 | [4] -0.001 | [5] 0.132

EXOC2 (UniProt Q96KP1)
inactive: [1] -0.01 | [2] -0.018 | [3] -0.013 | [4] -0.019 | [5] 0.063

ELF2 (UniProt Q15723)
UniProt Q15723, sequence (Q15723 whole entry, looked up): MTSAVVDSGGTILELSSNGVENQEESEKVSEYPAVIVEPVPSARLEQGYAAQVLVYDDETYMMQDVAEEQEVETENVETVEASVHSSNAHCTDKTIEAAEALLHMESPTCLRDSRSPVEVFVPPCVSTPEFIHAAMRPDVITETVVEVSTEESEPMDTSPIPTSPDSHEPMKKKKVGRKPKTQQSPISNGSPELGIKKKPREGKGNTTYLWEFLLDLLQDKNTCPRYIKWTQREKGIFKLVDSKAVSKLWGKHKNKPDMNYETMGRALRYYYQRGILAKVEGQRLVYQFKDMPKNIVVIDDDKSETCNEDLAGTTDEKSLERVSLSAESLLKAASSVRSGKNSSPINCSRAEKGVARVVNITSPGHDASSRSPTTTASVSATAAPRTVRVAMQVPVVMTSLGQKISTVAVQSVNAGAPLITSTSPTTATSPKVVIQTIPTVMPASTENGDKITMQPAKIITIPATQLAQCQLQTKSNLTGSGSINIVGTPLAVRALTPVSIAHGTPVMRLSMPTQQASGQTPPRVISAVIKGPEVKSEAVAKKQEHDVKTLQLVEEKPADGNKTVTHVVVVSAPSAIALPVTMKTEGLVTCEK
inactive: [1] -0.162 | [2] -0.074 | [3] 0.044 | [4] -0.005 | [5] 0.013

EBP (UniProt Q15125)
UniProt Q15125, sequence (Q15125 whole entry, looked up): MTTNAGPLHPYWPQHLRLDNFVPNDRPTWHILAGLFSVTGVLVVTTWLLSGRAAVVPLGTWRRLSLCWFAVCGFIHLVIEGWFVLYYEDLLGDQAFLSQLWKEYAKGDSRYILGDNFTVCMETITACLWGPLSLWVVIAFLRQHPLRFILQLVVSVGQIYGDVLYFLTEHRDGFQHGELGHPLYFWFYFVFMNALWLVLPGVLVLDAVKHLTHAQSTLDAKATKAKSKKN
inactive: [1] -0.011 | [2] -0.061 | [3] 0.022 | [4] 0.09 | [5] -0.141

FAM120B (UniProt Q96EK7)
UniProt Q96EK7, sequence (Q96EK7 whole entry, looked up): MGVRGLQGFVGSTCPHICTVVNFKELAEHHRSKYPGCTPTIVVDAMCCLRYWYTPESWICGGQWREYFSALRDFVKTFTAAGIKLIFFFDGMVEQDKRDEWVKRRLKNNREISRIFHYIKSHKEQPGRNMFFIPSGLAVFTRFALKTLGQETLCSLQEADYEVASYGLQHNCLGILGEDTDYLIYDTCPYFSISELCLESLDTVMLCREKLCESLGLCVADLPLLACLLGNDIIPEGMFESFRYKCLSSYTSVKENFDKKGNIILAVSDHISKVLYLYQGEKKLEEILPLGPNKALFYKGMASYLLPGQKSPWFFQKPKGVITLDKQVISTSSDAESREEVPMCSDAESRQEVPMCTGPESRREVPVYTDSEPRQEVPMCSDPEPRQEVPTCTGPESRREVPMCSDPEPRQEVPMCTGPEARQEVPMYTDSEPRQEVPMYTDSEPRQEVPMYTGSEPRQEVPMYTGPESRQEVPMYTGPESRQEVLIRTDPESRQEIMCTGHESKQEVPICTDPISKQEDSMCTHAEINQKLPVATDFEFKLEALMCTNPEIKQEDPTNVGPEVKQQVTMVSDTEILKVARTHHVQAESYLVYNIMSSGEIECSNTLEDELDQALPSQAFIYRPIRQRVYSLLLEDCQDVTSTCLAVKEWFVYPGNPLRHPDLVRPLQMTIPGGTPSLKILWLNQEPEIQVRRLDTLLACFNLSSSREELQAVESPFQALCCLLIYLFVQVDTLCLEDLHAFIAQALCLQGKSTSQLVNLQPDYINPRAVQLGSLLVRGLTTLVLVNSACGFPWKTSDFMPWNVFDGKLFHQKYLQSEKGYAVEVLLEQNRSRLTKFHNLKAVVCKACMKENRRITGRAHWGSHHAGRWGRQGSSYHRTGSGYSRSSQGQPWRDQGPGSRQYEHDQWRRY
inactive: [1] 0.034 | [2] 0.059 | [3] -0.004 | [4] -0.016 | [5] 0.035

EEF1A1P5 (UniProt Q5VTE0)
inactive: [1] 0.006 | [2] 0.011 | [3] 0.004 | [4] -0.067 | [5] -0.036

DSN1 (UniProt Q9H410)
inactive: [1] -0.012 | [2] 0.053 | [3] 0.019 | [4] -0.013 | [5] 0.02

ENO1 isoform 2 (UniProt P06733)
inactive: [1] 0.068 | [2] -0.145 | [3] 0.033 | [4] -0.062 | [5] -0.143

FYN (UniProt P06241)
UniProt P06241, sequence (P06241 whole entry, looked up): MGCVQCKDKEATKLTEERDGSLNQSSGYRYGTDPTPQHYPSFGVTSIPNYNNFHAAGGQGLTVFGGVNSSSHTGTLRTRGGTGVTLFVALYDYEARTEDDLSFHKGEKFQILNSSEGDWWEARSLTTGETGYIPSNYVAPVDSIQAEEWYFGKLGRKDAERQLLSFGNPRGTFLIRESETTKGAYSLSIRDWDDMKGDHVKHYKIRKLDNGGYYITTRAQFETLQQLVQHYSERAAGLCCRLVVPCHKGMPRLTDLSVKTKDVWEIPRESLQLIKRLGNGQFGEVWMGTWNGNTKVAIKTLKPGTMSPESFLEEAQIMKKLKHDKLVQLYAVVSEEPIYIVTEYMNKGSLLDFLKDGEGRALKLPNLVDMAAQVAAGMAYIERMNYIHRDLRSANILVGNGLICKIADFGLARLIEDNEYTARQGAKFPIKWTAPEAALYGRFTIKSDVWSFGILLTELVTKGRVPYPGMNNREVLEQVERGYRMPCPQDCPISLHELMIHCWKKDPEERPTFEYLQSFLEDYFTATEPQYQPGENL
inactive: [1] -0.323 | [2] -0.231 | [3] -0.052 | [4] 0.019 | [5] -0.112

EPN2 (UniProt O95208)
inactive: [1] -0.012 | [2] -0.017 | [3] -0.02 | [4] -0.084 | [5] -0.161

ERCC4 (UniProt Q92889)
active: [5] -0.305
inactive: [1] -0.038 | [2] 0.036 | [3] 0.043 | [4] -0.008

FBXO22 (UniProt Q8NEZ5)
inactive: [1] -0.007 | [2] -0.004 | [3] 0.03 | [4] 0.02 | [5] 0.083

ECI2 (UniProt O75521)
inactive: [1] 0.019 | [2] -0.005 | [3] 0.014 | [4] -0.009 | [5] -0.045
